Data reported in PubChem BioAssay.

Experiment: probe aLAP1 signal on lysate-treated microarray – cell lysate, small-molecule microarray, COS7 lysate, primary screen (AID 1124);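 also: lysate comes from COS7 cells expressing LAP1 and is applied at 0.3 µg/mL; score merges spot fluorescence near 667 nm with signal-to-noise over triplicate slides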
Conditions: probe aLAP1, fluorescence, higher = more signal
In the case of `COCCOC(=O)N1C(=O)[C@@]2(c3ccccc31)[C@H](c1ccc(O)cc1)N1[C@H](c3ccccc3)[C@H](c3ccccc3)OC(=O)[C@H]1[C@@H]2C(=O)Nc1nc2ccccc2s1`, the composite z-score is reported as 0.384.
`NC(=O)NCC#Cc1ccc2c(c1)[C@]1(C(=O)N2)[C@H](C(=O)Nc2nc3ccccc3s2)[C@H]2C(=O)O[C@H](c3ccccc3)[C@H](c3ccccc3)N2[C@@H]1c1ccccc1OCCO` gave a composite z-score of 1.14.
With `COCCOC(=O)N1C(=O)[C@@]2(c3ccccc31)[C@H](c1ccccc1OCCO)N1[C@H](c3ccccc3)[C@H](c3ccccc3)OC(=O)[C@H]1[C@@H]2C(=O)N1CCN(c2ncccn2)CC1` the composite z-score was 0.218.
For `COC(=O)[C@@]1(Cc2ccc(F)cc2)[C@H]2c3cc(C(=O)N4CCCC4)n(CCCNc4ncc(C(F)(F)F)cc4Cl)c3C[C@H]2CN1C(=O)c1ccccc1`, the composite z-score was -0.252.
Compound `CC(C)C[C@@H]1NC(=O)[C@@H]2C[C@H](C(=O)NCc3ccc(F)cc3)[C@H](c3cccc(OCCO)c3)N2C1=O` has a composite z-score of 1.19.
In the case of `C=CCC(OC(C)=O)[C@@H]1[C@@H](N(Cc2cc3ccccc3o2)C(=O)c2cccc3ccccc23)c2cc(OCCCO)ccc2N1C(=O)c1ccc(-c2ccccc2)cc1` (stereo partly specified), the composite z-score is reported as -0.187.
Work on `C#C[C@H](O[Si](C#Cc1ccc(Oc2ccccc2)cc1)(C(C)C)C(C)C)c1ccccc1` yielded a composite z-score of 0.484.
For `O=C1N[C@@H](Cc2ccccc2)C(=O)N2[C@@H]1C[C@@H](C(=O)O)[C@H]2c1cccc(OCCO)c1`, the composite z-score was 0.256.
For `COCCCNC(=O)[C@@]1(C)c2ccccc2C(=O)N(C(C)C)[C@H]1c1ccc(CO)cc1`, the composite z-score was 0.0526.
For `C=CCN1C(=O)[C@@]2(Cc3ccccc31)N=C(c1ccc(OCCCO)cc1)O[C@H]2c1ccccc1`, the composite z-score was 0.843.
In the case of `CN(C)CCCCCCNC(=O)[C@H]1C[C@H]2C(=O)N[C@@H](CCCCN)C(=O)N2[C@H]1c1cccc(OCCO)c1`, the composite z-score is reported as 0.952.
In the case of `COc1cc2c(cc1OC)CN(C(=O)[C@H]1[C@@H]3C(=O)O[C@@H](c4ccccc4)[C@@H](c4ccccc4)N3[C@@H](c3ccc(O)cc3)[C@]13C(=O)Nc1ccccc13)CC2`, the composite z-score is reported as 0.399.
For `C=CC1(C(=O)OC)CC=C(C(=O)OC)CC1` (stereo unspecified), the composite z-score was 0.872.
Compound `CCCC=C(CCC)[C@@H](NC(=O)c1cccs1)c1ccc(C(F)(F)F)cc1` has a composite z-score of 0.156.
`C=CCNC(=O)[C@@H]1[C@H]2C(=O)O[C@H](c3ccccc3)[C@H](c3ccccc3)N2[C@H](c2ccccc2OCCO)[C@@]12C(=O)N(C(=O)OCCOC)c1ccccc12` showed a composite z-score of 0.594.
`COC(=O)C[C@H]1O[C@]2(C(=O)N(C)c3ccccc32)[C@@H](C)[C@@H]1[Si](C)(C)F` showed a composite z-score of -0.0413.
For `C=CCOC(=O)[C@@H]1[C@H]2C(=O)O[C@H](c3ccccc3)[C@H](c3ccccc3)N2[C@H](c2ccc(OCCOC(=O)[C@@H]3C[C@@H]4C(=O)NCC(=O)N4[C@@H]3c3ccc(O)cc3)cc2)[C@@]12C(=O)Nc1ccc(I)cc12`, the composite z-score was -0.143.
Compound `COc1ccc(CCNC(=O)[C@@]2(C)c3ccccc3C(=O)N(C(C)C)[C@H]2c2ccc(CO)cc2)cc1` has a composite z-score of 0.591.
With `C=C(CC1([C@@H](NP(=O)(c2ccccc2)c2ccccc2)[C@H]2C[C@@H]2CCCC)CC1)c1ccccc1` the composite z-score was -0.293.
`COC(=O)[C@H](Cc1ccccc1)N1CC2=C[C@@H](C3CC3)n3c(=O)n(C)c(=O)n3[C@H]2[C@@H]1[C@@H](O)Cc1ccccc1` showed a composite z-score of 0.0511.
In the case of `C=C(/C(=C/C[C@H](OC(C)=O)c1ccc(CO)o1)c1cc(C(=O)OC)ccc1OC)C(C)C`, the composite z-score is reported as -0.185.
`[N-]=[N+]=Nc1ccccc1[C@H]1OC(c2ccc(OCCCO)cc2)=N[C@@]1(CCS(=O)(=O)c1ccccc1)C(N)=O` showed a composite z-score of 0.469.
Compound `COc1cc2c(cc1OC)CN(C(=O)[C@@H]1[C@H]3C(=O)O[C@H](c4ccccc4)[C@H](c4ccccc4)N3[C@H](c3ccccc3OCCO)[C@@]13C(=O)Nc1ccc(C#CCCO)cc13)CC2` has a composite z-score of 0.681.
Work on `C[N+](C)(C)CCCCNC(=O)[C@@H]1C[C@@H]2C(=O)N[C@@H](Cc3ccccc3)C(=O)N2[C@@H]1c1cccc(OCCO)c1` yielded a composite z-score of -0.15.
For `COCCOC(=O)N1C(=O)[C@@]2(c3cc(C#CCC(C(=O)OC)C(=O)OC)ccc31)[C@H](C(=O)Nc1nc3ccccc3s1)[C@H]1C(=O)O[C@H](c3ccccc3)[C@H](c3ccccc3)N1[C@@H]2c1ccccc1OCCO`, the composite z-score was 0.581.
With `CCC[C@@H]1C[C@@]1(CCC)[C@@H](NS(=O)(=O)c1cccc2cccnc12)c1ccc(Cl)cc1` the composite z-score was -0.119.
